Experimental data as given in PubChem BioAssay.
Unmarked numbers belong to inactive results. No rule for the calls is given here.

Experiment: compounds altering viability of human ES cells (AID 493140);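 also: cells exposed to compounds for four days before counting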
Conditions: human embryonic stem cell survival screen; hits give high values

COc1cc(/C=C/C(=O)N2CCC=CC2=O)cc(OC)c1OC
survival: 0.417
